The text below walks through data of PubChem BioAssay.

The test in a line: small molecules captured by biotinylated probe aFSTL3 – biochemical, small-molecule microarray, fluorescence 635/667, stem cell growth factor project, primary screen (AID 1064).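 Further: measures binding of the biotinylated anti-FSTL3 antibody to printed compounds.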 The note with it: higher = more signal.
Molecule `CCCNC(=O)[C@@]1(Sc2ccc(C)cc2)CC(=O)N(Cc2ccccc2Cl)[C@@H]1c1ccc(CO)cc1` returned a composite z-score of 0.295.

`C[C@H]1COC(=O)[C@H](Cc2ccccc2)NC(=O)[C@@H](C)COC(=O)[C@H](Cc2ccccc2)NC1=O`: the composite z-score is -0.275.

In turn, `CC(C)N1CC=CC23O[C@@H]4/C=C\CCCOC(=O)C4[C@H]2C(=O)N(CCO)[C@@H]3C1=O` (stereo partly specified) showed a composite z-score of -0.0118.

Take `COC(=O)[C@@]1(Cc2ccc(OC)cc2)[C@H]2c3cc(C(=O)N(C)C)n(CCc4ccc(OC)c(Br)c4)c3C[C@H]2CN1C(=O)c1ccccc1`: the composite z-score came to 1.53.

In turn, `COCCOC(=O)N1C(=O)[C@@]2(c3cc(C#CCCO)ccc31)[C@H](c1ccc(O)cc1)N1[C@H](c3ccccc3)[C@H](c3ccccc3)OC(=O)[C@H]1[C@@H]2C(=O)Nc1nc2ccccc2s1` registered a composite z-score of -0.243.

Molecule `C=CC[C@]1(C(=O)N2CCCCC2)N=C(c2ccc(OCCCO)cc2)O[C@H]1c1ccccc1N=[N+]=[N-]` came in with a composite z-score of 1.16.

In turn, `CCCC=C(CCC)[C@@H](NS(=O)(=O)c1cccc(C(F)(F)F)c1)c1ccc(C(=O)OC)cc1` yielded a composite z-score of 2.23.

Turning to `COc1ccc([Si](C)(C)[C@@H]2[C@@H](CC(=O)N(CCO)Cc3ccccc3)O[C@]3(C(=O)N(Cc4cccc(N5CCC5=O)c4)c4ccccc43)[C@H]2C)cc1`, the composite z-score was -0.113.

Molecule `COc1cc([C@@H]2N[C@H](C(=O)O)Cc3c2[nH]c2ccccc32)cc(OC)c1OC` gave a composite z-score of -0.534.

Molecule `COCC(=C=CC[C@H](O)c1ccc(OCCO)cc1)C[C@H](O)c1ccccn1` yielded a composite z-score of -0.103.

As for `COCCOC(=O)N1C(=O)[C@@]2(c3cc(C#CC4(O)CCCCCC4)ccc31)[C@H](C(=O)N1CCCCCCC1)[C@H]1C(=O)O[C@H](c3ccccc3)[C@H](c3ccccc3)N1[C@@H]2c1ccc(O)cc1`, the composite z-score came out at 3.29.

Molecule `C=CCC(OC(C)=O)[C@@H]1[C@@H](N(Cc2cc3ccccc3o2)C(=O)c2ccc(C)cc2)c2cc(OCCCO)ccc2N1C(=O)c1ccc2ccccc2n1` (stereo partly specified) registered a composite z-score of 0.216.

Molecule `C=C(COC)C(=O)CC[C@H](OC(=O)c1ccccc1-c1ccccc1C(=O)O)c1cccc(OCCO)c1` gave a composite z-score of -0.102.

`CC(C)[Si](OCC[C@H]1O[C@]2(C(=O)N(Cc3ccccc3)c3ccccc32)[C@@H](C)[C@@H]1[Si](C)(C)O)(C(C)C)C(C)C` registered a composite z-score of -0.143.

For the molecule `CO[C@H]1COC(=O)CC=C[C@H](C)[C@@H](OC)COC(=O)CC=C[C@@H]1C`, the composite z-score is -0.623.

Consider `COCCOC(=O)N1C(=O)[C@@]2(c3cc(C#CC4=CCCCC4)ccc31)[C@H](C(=O)NC[C@H](O)c1ccccc1)[C@H]1C(=O)O[C@H](c3ccccc3)[C@H](c3ccccc3)N1[C@@H]2c1ccccc1OCCO`, for which the composite z-score amounted to 0.462.

As to `COc1cc2c(cc1OC)CN(C(=O)[C@H]1[C@@H]3C(=O)O[C@@H](c4ccccc4)[C@@H](c4ccccc4)N3[C@@H](c3ccc(O)cc3)[C@]13C(=O)Nc1ccc(C#CC4(O)CCCCCC4)cc13)CC2`, the composite z-score came to 1.75.

Molecule `CN(C)C(=O)[C@@]1(Cc2ccccc2N=[N+]=[N-])N=C(c2ccc(OCCCO)cc2)O[C@H]1c1ccccc1CN=[N+]=[N-]` had a composite z-score of 0.832.

Consider `CO[C@H]1COC(=O)[C@@H](C)COC(=O)[C@H](Cc2ccccc2)NC(=O)CC=C[C@H]1C`, for which the composite z-score was -0.678.

The molecule `CC(=O)NCCCC[C@@H]1NC(=O)[C@H]2C[C@@H](C(=O)NCCCCCCN(C)C)[C@@H](c3cccc(OCCO)c3)N2C1=O` had a composite z-score of 0.0256.

For `C=CCC(OC(C)=O)[C@@H]1[C@@H](N(Cc2ccc(-c3ccccc3)cc2)C(=O)c2ccc(-c3ccccc3)cc2)c2cc(OCCCO)ccc2N1C(=O)Cc1ccc(OC)cc1` (stereo partly specified), the composite z-score was -0.28.

In turn, `COCCCNC(=O)[C@@H]1c2ccccc2C(=O)N(CC23CC4CC(CC(C4)C2)C3)[C@H]1c1ccc(CO)cc1` registered a composite z-score of 0.621.

As for `C=CCN1C(=O)[C@]2(O[C@H](CCn3cc(CCO)nn3)[C@@H]([Si](C)(C)c3ccc(OC)cc3)[C@@H]2C)c2cc(NC(=O)c3ccc(OC)cc3)ccc21`, the composite z-score came to 0.615.

On to `C=C(CCCC)/C(=C/C[C@@H](OC(=O)c1ccncc1)c1ccc(CO)o1)c1cnc2ccccc2c1`, for which the composite z-score was -0.297.

Regarding `COC(=O)Cn1c(C(=O)N2CCCC2)cc2c1C[C@H]1CN(C(=O)c3ccccc3)[C@@](Cc3ccc(OC)cc3)(C(=O)OC)[C@@H]21`, the composite z-score came to 0.666.

In turn, `C=C(CCCC)C(=O)CC[C@@H](OC(C)=O)c1ccccc1OCCO` showed a composite z-score of 0.286.

Molecule `CCOC(=O)C[C@H]1[C@H](OC(=O)c2cc3ccccc3oc2=O)[C@@H](NC(=O)C2CCCCC2)c2cc(OCCCO)ccc2N1C(=O)c1ccc2ccccc2n1` yielded a composite z-score of -0.662.

Take `COC(=O)C(CC#Cc1ccc2c(c1)[C@]1(C(=O)N2)[C@H](C(=O)N2CCCCCCC2)[C@H]2C(=O)O[C@H](c3ccccc3)[C@H](c3ccccc3)N2[C@@H]1c1ccc(O)cc1)C(=O)OC`: the composite z-score is 0.565.

For the molecule `C=C[C@H](OC)[C@@H](OC(=O)Nc1ccc(SC)cc1)c1ccc(O)c(F)c1`, the composite z-score is -0.0125.

Molecule `O=C1O[C@@H](c2ccccc2)[C@@H](c2ccccc2)N2[C@@H](c3ccc(OCCO)cc3)[C@]3(C(=O)Nc4ccc(C#CCCO)cc43)[C@@H](C(=O)N3CCN(c4ncccn4)CC3)[C@H]12` had a composite z-score of -0.375.

As to `C=CCC(OC(C)=O)[C@@H]1[C@@H](N(Cc2cccc3ccccc23)C(=O)Cc2ccc(F)cc2)c2cc(OCCCO)ccc2N1C(=O)Cc1ccc2ccccc2c1` (stereo partly specified), the composite z-score was -0.154.

Take `O=C1O[C@@H](c2ccccc2)[C@@H](c2ccccc2)N2[C@@H](c3ccc(O)cc3)[C@]3(C(=O)Nc4ccc(C#CC5(O)CCCCCC5)cc43)[C@@H](C(=O)Nc3nc4ccccc4s3)[C@H]12`: the composite z-score was -0.128.

For `C#CCCCON=C1C[C@@H](O)[C@@H](O)[C@@H]2[C@@H]3C(=O)N(Cc4ccc5c(c4)OCO5)C(=O)[C@@H]3CC[C@@H]12`, the composite z-score was -0.158.

Turning to `O=C1O[C@H](c2ccccc2)[C@H](c2ccccc2)N2[C@H]1[C@@H](C(=O)NC[C@H](O)c1ccccc1)[C@]1(C(=O)Nc3ccc(C#CC4(O)CCCCCC4)cc31)[C@H]2c1ccc(OCCO)cc1`, the composite z-score stood at 0.247.

Molecule `CCOC(=O)C1=C[C@@H](c2ccccc2)N(S(=O)(=O)c2ccc(C)cc2)[C@H]1c1ccc(F)cc1` returned a composite z-score of -0.0809.

`O=[N+]([O-])c1ccc(C[n+]2ccc3ccc(O)cc3c2)o1` yielded a composite z-score of -0.493.
